Bioassay records deposited in PubChem by Center for Chemical Genomics, University of Michigan.
Dicer processing: inhibitors of Dicer pre-microRNA processing, primary screen, biochemical, cat-ELCCA, chemiluminescence | cat-ELCCA pre-miR-21 Dicer processing; active compounds read high | AID 1347074, 2019 | z-score at 25 µM | 47,000 compounds, 6% hits; in the data active = z-score above about 3, passing the limit was not always enough;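 note: higher signal means more uncleaved substrate so more Dicer inhibition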
Numbers stand for hits; ! = not active in a repeat. The entries come from a sample that favours hits as a whole.

For CCc1ccc(NC(=S)NNS(=O)(=O)c2ccc(C)cc2)cc1 the results were Dicer processing inactive.
Screening COc1ccc(-c2noc(CSc3nc4ccccc4[nH]3)n2)c(OC)c1 returned Dicer processing inactive.
`CCSC1=N/C(=C\c2ccc(OC(C)=O)cc2)C(=O)S1` gave Dicer processing inactive.
Screening CCOC(=O)c1ccc2nc(/N=C/NO)sc2c1 returned Dicer processing inactive.
Screening CSc1n[nH]c(NS(=O)(=O)c2ccc(Cl)cc2)c1-c1ccccn1 returned Dicer processing inactive.
O=C1C(=O)N(CCCn2ccnc2)C(c2ccccc2F)/C1=C(\O)c1ccc(Br)cc1 (stereo not drawn) was read as Dicer processing inactive.
Screening CN(C)CCN(Cc1cccs1)c1ccccn1 returned Dicer processing inactive.
CCOC(=O)N1CCN(CC(O)Cn2c(=O)c3c(ncn3C)n(C)c2=O)CC1 (stereo not drawn) was read as Dicer processing inactive.
CN(C)C(=O)N1CCN(C(=O)c2ccco2)CC1 was read as Dicer processing 3.1.
Screening COc1ccc(OC)c(C2/C(=C(\O)c3ccccc3)C(=O)C(=O)N2c2cccnc2)c1 (stereo not drawn) returned Dicer processing inactive.
For Cc1ccc2ncnc(NC3CCCCC3)c2c1 the results were Dicer processing 4.7.
For O=C1C2C3c4ccccc4C(c4ccccc43)C2C(=O)N1c1ccncc1 (stereo not drawn) the results were Dicer processing inactive.
Cc1ccc(S(=O)(=O)NNC(=S)Nc2ccc(Br)c(C)c2)cc1 was read as Dicer processing inactive.
CC(C)COc1ccc2c(c1)c1c3c([n+](C)ccn32)CCC1 was read as Dicer processing inactive.
For CC(C)c1ccc(C(=O)CC2(O)C(=O)N(C)c3ccccc32)cc1 (stereo not drawn) the results were Dicer processing inactive.
Screening CCOC(=O)Nc1ccc2c(c1)N(C(=O)N1CCN(C)CC1)c1ccccc1CC2 returned Dicer processing inactive.
Screening Cc1cc(O)c(C(=O)/C=C/N(C)C)c(=O)o1 returned Dicer processing inactive.
`Clc1ccc(-c2nc(C3CCCCC3)no2)cc1` gave Dicer processing inactive.
`COC(=O)c1ccc(Oc2nc(N(C)C)nc(N(C)C)n2)cc1` gave Dicer processing inactive.
For CCOc1ccc2c(c1)C(C)=CC(C)(C)N2S(=O)(=O)c1ccc(Cl)cc1 the results were Dicer processing inactive.
For Cc1ccc2c(C)nc(Nc3nc(-c4ccccc4)cc(=O)[nH]3)nc2c1 the results were Dicer processing inactive.
CCOC(=O)c1[nH]c2ccc(F)cc2c1NC(C)=O was read as Dicer processing inactive.
For c1ccc(-c2nc(NC3CCCCC3)c3ccccc3n2)cc1 the results were Dicer processing inactive.
For COc1cc(C2C(C(=O)OC3CCCCC3)=C(C)NC3=C2C(=O)CC(C)(C)C3)ccc1O (stereo not drawn) the results were Dicer processing inactive.
O=C(NNC(=O)c1ncc(C(F)(F)F)cc1Cl)Nc1ccc(Cl)cc1 was read as Dicer processing inactive.
Screening Cc1c(Cc2ccccc2)c(-n2ccnc2)n2c(nc3ccccc32)c1C#N returned Dicer processing inactive.
`Cc1oc2cc(O)cc(O)c2c(=O)c1-c1ccccc1` gave Dicer processing inactive.
`N#CC1=C(SCC(=O)Nc2ccc(Br)cc2)NC(=O)CC1c1ccco1` (stereo not drawn) gave Dicer processing inactive.
O=C(NCc1ccccc1)N1CC2C=CC1C2 (stereo not drawn) was read as Dicer processing 6.22.
O=S(=O)(c1ccc2ccccc2c1)N1CCN(C2CCN(Cc3ccccc3)CC2)CC1 was read as Dicer processing 3.2.
`Fc1ccc(/C=N/Nc2nc(-c3ccccc3)cs2)cc1` gave Dicer processing 6.78.
`CCOC(=O)c1c(C)oc2ccc(NS(=O)(=O)c3ccc(Cl)cc3)cc12` gave Dicer processing 3.59.
Screening CC(=O)Oc1ccc(N2C(=O)c3cccnc3C2=O)cc1 returned Dicer processing 3.1.
CSC(=NC#N)N1CCC(C(N)=O)CC1 was read as Dicer processing inactive.
CCOc1ccc2c(c1)C(C)CC(C)(C)N2C(=O)NC1CCCCC1 (stereo not drawn) was read as Dicer processing inactive.
For CSc1nsc(SCC(=O)Nc2nc(-c3ccccc3)cs2)n1 the results were Dicer processing inactive.
COc1ccc(OC)c(C2Nc3ccccc3NC3=C2C(=O)CC(c2ccc(OC)c(OC)c2)C3)c1 (stereo not drawn) was read as Dicer processing inactive.
For O=C(O)CCC(=O)Nc1nc2ccccc2s1 the results were Dicer processing inactive.
